Details in all cases: 25 µM; exposure: 24-48 hpf
The subject of assay [1] is Danio rerio Tg(wt1b:EGFP) embryo, pronephros. Description: glomerular separation, fold change vs DMSO control; higher = glomeruli further apart (abnormal). The method in brief:
(§1)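 Every feature is expressed as a fold change relative to the averaged DMSO-treated embryos of the same day. The exposure ran from 24 to 48 hpf at 28.5°C, with dechorionated Tg(wt1b:EGFP) zebrafish embryos in HEPES-buffered E3 containing 0.003% PTU, 0.5% DMSO and 25 μM compound. Dorsal pronephros images taken in agarose-filled 96-well plates were reduced to maximum projections, on which 16 reference points were set by hand in Fiji for a macro to compute distances and angles. Values more than 2 SD from the feature mean were not used.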

Assay [2] shares this test system. The experiment in a line: glomerular width (mean of left and right), fold change vs DMSO control; higher = wider glomerulus. Summed up:
as §1

Assay [3] shares this test system. The experiment in a line: fraction of imaged embryos annotated as normal kidney; higher = less nephrotoxic; extreme values may be limits of the assay. The method in brief:
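From 24 to 48 hpf at 28.5°C, dechorionated Tg(wt1b:EGFP) zebrafish embryos in 12-well plates were kept in 5 mM HEPES-buffered E3 with 0.003% PTU, 0.5% DMSO and 25 μM compound. Pronephroi were imaged by widefield fluorescence at 470 nm and judged by eye from maximum projections. Reported is the proportion of embryos per treatment in the normal-kidney category.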

Assay [4] shares this test system. Description: pronephric angle neck segment to proximal convoluted tubule (mean of left and right), fold change vs DMSO control; higher = larger pronephric angle. Summed up: as §1

Data on 10 compounds can be found in the supplement of paper PMC7366291.

Where a name gives a salt, the structure may show the parent alone. ± gives the standard deviation or the standard deviation of the averaged measurements.

As for `CCCCOc1ccc(C(=O)CCN2CCCCC2)cc1` [Dyclonine hydrochloride], in assay [1], the glomerular separation is 0.982 ± 0.26. The glomerular width in assay [2] is 1.02 ± 0.071. The “fraction of imaged embryos annotated as normal kidney” value (“fraction of imaged embryos annotated” for short) in assay [3] came to 0.833. Also, the “pronephric angle neck segment” value in assay [4] is 1.004 ± 0.0035.

`O=C(O)Cc1sc(-c2ccccc2)nc1-c1ccc(Cl)cc1` [Fentiazac] displayed a glomerular separation in assay [1] of 6.56 ± 3.2. In addition, the glomerular width in assay [2] came to 0.503 ± 0.018. In assay [3], the “fraction of imaged embryos annotated” value worked out at 0. In assay [4], the “pronephric angle neck segment” value turned out to be 1.75 ± 0.059.

The compound `CC(CN(C)C)C(C)(O)Cc1ccc(Cl)cc1` (stereo not given) [Clobutinol hydrochloride] gave a glomerular separation in assay [1] of 1.4 ± 0.46. Further, the glomerular width in assay [2] amounted to 0.945 ± 0.026. Further, the “fraction of imaged embryos annotated” value in assay [3] is 0.75. Besides, the “pronephric angle neck segment” value in assay [4] was 0.979 ± 0.034.

The compound `Cc1nnc(SCC2=C(C(=O)O)N3C(=O)[C@@H](NC(=O)Cn4cnnn4)[C@H]3SC2)s1` [Cefazolin sodium salt] returned a glomerular separation in assay [1] of 0.771 ± 0.24. Also, the glomerular width in assay [2] amounted to 1.072 ± 0.008. The “fraction of imaged embryos annotated” value in assay [3] worked out at 0.75. Further, the “pronephric angle neck segment” value in assay [4] came out at 1.03 ± 0.027.

As to `Cc1c(C)c2c(c(C)c1O)CCC(C)(C(=O)O)O2` (stereo not given) [Trolox], the glomerular separation in assay [1] stood at 0.733 ± 0.23. The same compound came in with a glomerular width in assay [2] of 0.963 ± 0.058. The “fraction of imaged embryos annotated” value in assay [3] turned out to be 0.833. Further, the “pronephric angle neck segment” value in assay [4] worked out at 1 ± 0.014.

`CN(CCCN1c2ccccc2CCc2ccccc21)CC(=O)c1ccc(Cl)cc1` [Lofepramine]: the glomerular separation in assay [1] was found to be 1.23 ± 0.38. The glomerular width in assay [2] was determined as 0.98 ± 0.035. Besides, the “fraction of imaged embryos annotated” value in assay [3] was 0.917. Besides, the “pronephric angle neck segment” value in assay [4] stood at 1.09 ± 0.011.

In assay [1], `CCOC(=O)NNc1nncc2ccccc12` [Todralazine hydrochloride] yielded a glomerular separation of 0.937 ± 0.25. The glomerular width in assay [2] was 0.993 ± 0.06. The “fraction of imaged embryos annotated” value in assay [3] was 0.917. Also, the “pronephric angle neck segment” value in assay [4] is 0.963 ± 0.031.

With `Nc1nc(N)nc(-c2cc(Cl)ccc2Cl)n1` [Irsogladine maleate], in assay [1], the glomerular separation is 1.11 ± 0.39. In addition, the glomerular width in assay [2] was 0.976 ± 0.016. Moreover, the “fraction of imaged embryos annotated” value in assay [3] came out at 0.909. Besides, the “pronephric angle neck segment” value in assay [4] is 1.07 ± 0.029.

Compound `CN1C2CCCC1CC(NC(=O)c1nn(C)c3ccccc13)C2` (stereo not given) [Granisetron] yielded a glomerular separation in assay [1] of 0.791 ± 0.23. For the same compound, the glomerular width in assay [2] amounted to 0.98 ± 0.024. For the same compound, in assay [3], the “fraction of imaged embryos annotated” value is 0.917. In assay [4], the “pronephric angle neck segment” value came out at 1.04 ± 0.015.

Turning to `CC(=O)O[C@H]1C[C@@H]2CC[C@@H]3[C@H](CC[C@@]4(C)[C@H]3C[C@H]([N+]3(C)CCCCC3)[C@@H]4OC(C)=O)[C@@]2(C)C[C@@H]1N1CCCCC1` [Vecuronium bromide], in assay [1], the glomerular separation is 1.01 ± 0.35. This compound also yielded a glomerular width in assay [2] of 0.967 ± 0.024. In addition, the “fraction of imaged embryos annotated” value in assay [3] was determined as 1. The “pronephric angle neck segment” value in assay [4] came to 1.03 ± 0.028.
